BoNT F protease = BoNT/F light chain protease inhibitors, primary screen, biochemical, flow cytometry, MLPCN library | Botulinum neurotoxin type F light chain protease (Clostridium botulinum) | inhibition, % at 10 µM | AID 588497, 2011 | Multiplex microsphere protease cleavage assay | 0.22% of 360,000 active; in the data active means inhibition above about 35%, passing the limit was not always enough; inconclusive means no clear call, values can overlap the other calls; further: plate controls were buffer without enzyme for full effect and enzyme alone for no effect
Bead autofluor = compound fluorescence in toxin protease inhibitor counterscreen; AID 624483; fluorescence intensity (no concentration beside the values); compound autofluorescence counterscreen, microsphere flow cytometry; hits give high values; 3.1% of 360,000 active; in the data active means fluorescence intensity above about 16000; inconclusive means no clear call, values can overlap the other calls
BH1578 lux ind = inducers of Vibrio cholerae quorum light production without autoinducers, primary screen, BH1578 luxS cqsA deficient, single point; V. cholerae BH1578 lux reporter, luminescence, 6 h; 0.16% of 350,000 active; activation, % at 18.7 µM; AID 588436, 2011; in the data active means activation mostly above about 9.7%, no sharp cut-off; inconclusive means no clear call, values can overlap the other calls; inactive means mostly below about 3.7%
BoNT-A LC inh2 = BoNT/A light chain protease inhibitors, primary screen, biochemical, flow cytometry, MLPCN library; multiplex microsphere protease substrate cleavage; inhibition, % at 10 µM; 0.17% of 360,000 active; further: plate controls were buffer without enzyme for full effect and enzyme alone for no effect
Anthrax LF inh2 = Bacillus anthracis LF protease inhibitors, primary screen, biochemical, multiplex microsphere, MLPCN library. 0.12% of 360,000 active. AID 588501, 2011. Lethal factor (Bacillus anthracis), P15917. multiplex microsphere protease cleavage assay. inhibition, % at 10 µM; further: plate controls were buffer without enzyme for full effect and enzyme alone for no effect
Active calls of the source: *; i = inactive; u = inconclusive; x = no result given. Compounds with a hit are over-represented: about 3.5% of the library has one in this group of screens. Unless noted, no stated cut-off is given here; in the data, active means inhibition above about 30%; inconclusive means no clear call, values can overlap the other calls; inactive means below that.

SMILES	BoNT F protease	Bead autofluor	BH1578 lux ind	BoNT-A LC inh2	Anthrax LF inh2
Cc1cc(C)c(C)c(S(=O)(=O)NCC(=O)N2CCCC2)c1C	0	20412*	0	1	-1
COc1ccc(C(=O)C2CCCN(Cc3c(O)cccc3OC)C2)cc1OC (stereo unspecified)	37*	4574	0	-3	-18
COC(=O)CNC(=O)/C=C/c1ccc(OC)cc1	-1	19785*	0	0	-6
O=C(NC1CCCCC1)c1noc2c1CCCCC2	1	22953*	i	2	1
Cc1cc(=O)[nH]c(N2CCc3ccccc3C2)n1	-5	25748*	-1	-5	1
O=[N+]([O-])c1cc(C(F)(F)F)cc([N+](=O)[O-])c1NCCNC(=S)Nc1cccc(F)c1	2	5796	-1	0	2
O=c1c2ccc(Cl)cc2[nH]c(=S)n1Cc1cccnc1	7	21022*	1	4	-4
O=C(Nc1ccn(CCCNCCCN2CCCC2=O)c(=O)n1)OCc1ccccc1	2	3548	-1	0	0
O=C(Nc1ccon1)c1cccc(S(=O)(=O)N2CCCCCC2)c1	8	5537	-1	1	0
COc1ccccc1/C=C/CN1CCOCC1	-2	22191*	-3	1	-4
Cc1cccc(-n2c(C)c(C)c3c(N)ncnc32)c1	-2	4062	-10	0	-14
CCOC(=O)c1sc(=S)n(-c2ccc(Cl)cc2)c1SC	-1	21737*	3	0	-2
O=C(Nc1cccc(Cl)c1Cl)C1CCN(c2ncccn2)CC1	-12	22389*	i	-9	-1
CC(=O)Nc1ccc(NC(=O)CN(c2cccc(C)c2)S(C)(=O)=O)cc1	-3	22430*	2	0	-2
COc1ccccc1Oc1ccccc1C(=O)O	0	16152*	i	1	1
CCNc1nc(NCC)nc(Nn2cnnc2)n1	0	20282*	0	0	1
CC(=O)NC(Cc1ccc(F)cc1)C(=O)NC1CCN(C(=O)NCc2ccccc2)CC1 (stereo unspecified)	8	3521	-7	0	-5
CCCOc1ccc(/C=C/C(=O)Nc2ccc([N+](=O)[O-])cc2C)cc1OC	0	22086*	i	u	2
CCCCOC(=O)C1=C(C)Nc2ncnn2C1c1cc(OC)c(OC)cc1OC (stereo unspecified)	-1	23316*	14	0	-1
COc1ccc(C(O)c2ncc(-c3cccc(C(F)(F)F)c3)[nH]2)cc1F (stereo unspecified)	-4	3479	0	0	-3
CCCNC(=O)CCc1c(C)nc2nc(C)nn2c1C	0	2681	i	0	1
COc1ccccc1N1CCN(C(=O)C(C)N(c2ccc(C)cc2)S(C)(=O)=O)CC1 (stereo unspecified)	5	4039	i	1	-9
O=C(c1cccs1)N(Cc1cccc(F)c1)C1CCS(=O)(=O)C1 (stereo unspecified)	1	5123	-4	1	5
Cc1ccc(N2C(=O)NC(=O)/C(=C/c3ccc(OC(=O)c4cccs4)cc3)C2=O)cc1	-6	24767*	i	u	-4
COc1ccc(-c2ccc(C(=O)NCc3ccc(N(C)C)cc3)c3occc23)c(C)c1	-3	3965	0	-1	1
SMILES	BoNT F protease	Bead autofluor	BH1578 lux ind	BoNT-A LC inh2	Anthrax LF inh2
O=C(CC1SC(N2CCCCC2)=NC1=O)Nc1cccc(C(=O)Nc2ncccc2O)c1 (stereo unspecified)	u	5746	-4	0	-3
CCCCn1c(N)c(N(CCC(C)C)C(=O)CN2C(=O)C3CCCCC3C2=O)c(=O)[nH]c1=O (stereo unspecified)	2	5350	i	1	3
Cc1ccc(OC(=O)c2ccncc2)c(C)c1	47*	3621	1	0	-13
CC(C)(C)OC(=O)N1CCCC1C(=O)N1CCc2ccccc21 (stereo unspecified)	14	16582*	-4	u	-25
CCC(CC(C)(C)O)C(=O)NNC(=S)Nc1ccccc1 (stereo unspecified)	2	2102	i	0	0
CC(=O)Nc1ccc(S(=O)(=O)Nc2ccc(S(=O)(=O)Nc3nc(C)cc(C)n3)cc2)cc1	-4	3056	0	4	0
Cc1cc(C(=O)Nc2cccc(C(=O)O)c2)c(C)o1	3	22853*	i	u	0
CCNc1nc(NC(C)(C)C)nc(N(CC)n2cnnc2)n1	2	6882	-2	1	-1
COCCNC(=O)CCCCCn1c(=S)[nH]c2ccccc2c1=O	1	22614*	i	u	2
O=C1COc2ccc(-c3csc(=Nc4ccc(OC(F)F)cc4)n3CC3CCCO3)cc2N1 (stereo unspecified)	4	18135*	14	4	-11
O=C(O)CNC(=O)c1ccccc1NC(=O)c1ccco1	-2	22742*	-14	-1	-1

Screening results: PubChem, several laboratories
